# Reference: PubChem BioAssay (EPA / NIEHS)
# Where “and” joins values, the source holds several entries; their conditions need not be identical. Equal entries are not always repeated. Where a structure was tested more than once in an assay, its records may differ in their call. Calls of active or inactive are those of the source. How the source made its calls: active means hit-call score of the fitted dose curve at least 0.9, where 1 is the maximum; inconclusive means response in the unintended direction; inactive means score below 0.9.
# Test: LTEA_HepaRG_LDH_cytotoxicity: Cytotoxicity Assessment in the Life Technologies and Expression Analysis (LTEA) Assay (AID 2283563)
# Description: LTEA_HepaRG is a cell based, multiplexed-readout assay that uses HepaRG, a human liver cell line, with measurements taken at 48 hours after chemical dosing on a 96-well plate.LTEA_HepaRG_LDH_cytotoxicity is one of 102 assay component(s) measured in the LTEA HepaRG cell culture assay. It is a marker of cell viability / cytotoxicity.Data from the assay component LTEA_HepaRG_LDH_cytotoxicity was analyzed into 1 endpoint. This assay endpoint, LTEA_HepaRG_LDH_cytotoxicity, was analyzed in the positive fitting direction relative to DMSO as the negative control and baseline of activity. Using a type of inducible reporter, measures of mRNA induction for loss-of-signal activity can be used to understand cell death. To generalize the intended target to other relatable targets, this assay endpoint is annotated to the cell cycle intended target family, where the subfamily is proliferation.
# A total of 1060 chemcials from the ToxCast library were tested in eight-point concentration-response experiments. Cell culture and cytotoxicity assays were conducted at Thermo Fisher Scientific's Custom Services facility (Madison, WI). A single lot of human HepaRG cells (Thermo Fisher Scientific, Frederick, MD) was used for the cell culture experiments. 96-well format collagen type I coated plates of human HepaRG cells were prepared using established methods. Briefly, cryopreserved HepaRG cells were thawed, plated at a density of approximately 100,000 cells/well in HepaRG Thaw, Plate, and General Purpose media (HPRG770, Thermo Fisher Scientific), and incubated for 48 hours. 0.5% DMSO was selected as vehicle control to balance the requisite need of DMSO in HepaRG cultures to maintain differentiation (for example, baseline metabolism, proportions of hepatocytes vs. cholangiocytes), while enabling further hepatic receptor pathway activation (for example, PXR and CAR) in response to chemical exposure. 48 hours after plating, the culture medium was replaced with HepaRG Serum-Free Incudtion Media. Cells were exposed to each test chemical in duplicate and maintained in CO2 incubators for another 48 hours. Chemical plates were thawed to room temperature and 200x concentrations of treatment groups were prepared. 8-point conentration-reponse curves were made with the highest exposure at 100 uM, followed by half-log dilutions, all in 0.5% DMSO. Each test plate contained variouse controls, induction positive controls (1mM phenobarbital), cytotoxicity positive controls ([…] aflatoxin B1), vehicle controls (0.5% DMSO), and total lysis controls (0.5% DMSO). Cell morphology images were taken using an Essen IncuCyte FLR automated microscope, with six 96-well plates imaged in about 24 minutes. Images were captured and exported and JPEG files. Spent culture media was transfered to black-well plates for the LDH assay, and remaining media was sorted at -80 C for later use. Cells were treated with RLT buffer and frozen until shipped for gene expression analysis. Total RNA was isolated from the cell suspension in 75 uL of Buffer RLT (Qiagen, Germantown, MD 20874) by Quintiles/Expression Analysis (Durham, NC) using a custom isolation procedure. Total RNA from each plate well was transferred to a preamplification plate. Fluidigm's 96.96 Dynamic ArrayTM (Fluidigm, Amsterdam, the Netherlands) technology was used for gene expression analyses by quantitative reverse transcription polymerase chain reaction (qRT-PCR, performed by Quintiles/Expression Analysis, Durham, NC)89. Standard TaqManTM Assays (Applied Biosystems/ThermoFisher Scientific, Foster City, CA) were used to assess the expression of 93 genes selected based on their selectivity and sensitivity to important hepatic receptors known to be modulated by environmental chemicals; importance in human hepatocyte functionality; and hepatotoxicity. […]
SMILES,outcome,AC50
CCC(C)Nc1c([N+](=O)[O-])cc(C(C)(C)C)cc1[N+](=O)[O-] (stereo not given),inactive,–
COc1nn(CSP(=S)(OC)OC)c(=O)s1,inactive,–
O=S1OCC2C(CO1)C1(Cl)C(Cl)=C(Cl)C2(Cl)C1(Cl)Cl (stereo not given),–,94 µM (active)
Oc1ccc(Cl)cc1Cc1ccccc1,–,91.5 µM (active) and 93.3 µM (active) and 94.7 µM (active)
CNC(=O)CSP(=S)(OC)OC,inactive,–
O=C(Nc1ccccc1)Nc1cnns1,–,77.2 µM (active)
CC1(c2ccc(Oc3ccccc3)cc2)OC(=O)N(Nc2ccccc2)C1=O (stereo not given),–,50.2 µM (active)
CC(C)OC(=O)Nc1cccc(Cl)c1,inactive,–
N#CN,inactive,–
O=[N+]([O-])/N=C1\NCCN1Cc1ccc(Cl)nc1,inactive,–
CCC(C)(NC(=O)c1cc(Cl)c(C)c(Cl)c1)C(=O)CCl (stereo not given),–,77.6 µM (active)
O=[N+]([O-])c1c(Cl)c(Cl)c(Cl)c(Cl)c1Cl,inactive,–
ClC1C(Cl)C(Cl)C(Cl)C(Cl)C1Cl (stereo not given),inactive,–
CCOCN(C(=O)CCl)c1c(C)cccc1CC,–,76 µM (active)
OCCOc1ccccc1,inactive,–
O=C(O)COc1ccc(Cl)cc1Cl,inactive,–
O=S(=O)(O)C(F)(F)C(F)(F)C(F)(F)C(F)(F)C(F)(F)C(F)(F)C(F)(F)C(F)(F)F,inactive,75.8 µM (active) and 79.2 µM (active) and 75.4 µM (active)
Cc1[nH]c(=O)n(C(C)(C)C)c(=O)c1Cl,inactive,–
CCC(C)(C)C(=O)OC1=C(c2ccc(Cl)cc2Cl)C(=O)OC12CCCCC2,inactive,–
CNC(=O)Oc1ccccc1OC(C)C,inactive,–

SMILES,outcome,AC50
O=C1c2ccccc2C(=O)N1SC(Cl)(Cl)Cl,inactive,–
CCCN(CCC)c1c([N+](=O)[O-])cc(C(F)(F)F)cc1[N+](=O)[O-],inactive,–
CC1(C)C(C=C(Cl)Cl)C1C(=O)OC(C#N)c1ccc(F)c(Oc2ccccc2)c1 (stereo not given),inactive,–
CCOC1Oc2ccc(OS(C)(=O)=O)cc2C1(C)C (stereo not given),–,83.8 µM (active)
CCN(CC)C(=O)SCc1ccc(Cl)cc1,inactive,–
N#Cc1c(Cl)c(Cl)c(Cl)c(C#N)c1Cl,–,50 µM (active)
CC(C)N(C(=O)COc1nnc(C(F)(F)F)s1)c1ccc(F)cc1,inactive,–
COP(=S)(OC)Oc1ccc(SC)c(C)c1,inactive,–
Oc1cc(Cl)ccc1Oc1ccc(Cl)cc1Cl,–,78.6 µM (active) and 78.2 µM (active) and 78 µM (active)
CC(C)(C)C(O)C(Oc1ccc(Cl)cc1)n1cncn1 (stereo not given),inactive,–
COP(=S)(OC)Oc1ccc([N+](=O)[O-])cc1,inactive,–
CCCN(CCOc1c(Cl)cc(Cl)cc1Cl)C(=O)n1ccnc1,–,36 µM (active)
CC(C)(C)C(O)/C(=C\c1ccc(Cl)cc1Cl)n1cncn1 (stereo not given),–,72.9 µM (active)
O=C(O)CCCOc1ccc(Cl)cc1Cl,inactive,–
CCc1ccc(C(=O)NN(C(=O)c2cc(C)cc(C)c2)C(C)(C)C)cc1,–,81.9 µM (active)
CC[C@H](C)[C@H]1O[C@]2(C=C[C@@H]1C)C[C@@H]1C[C@@H](C/C=C(\C)[C@@H](O[C@H]3C[C@H](OC)[C@@H](O[C@H]4C[C@H](OC)[C@@H](O)[C@H](C)O4)[C@H](C)O3)[C@@H](C)/C=C/C=C3\CO[C@@H]4[C@H](O)C(C)=C[C@@H](C(=O)O1)[C@]34O)O2 (tested in a mixture with another compound),–,22.1 µM (active)
O=C(NC(=O)c1c(F)cccc1F)Nc1ccc(OC(F)(F)C(F)OC(F)(F)F)c(Cl)c1 (stereo not given),inactive,–
O=C(O)C(F)(F)C(F)(F)C(F)(F)C(F)(F)C(F)(F)C(F)(F)C(F)(F)F,inactive,–
CNC(=O)/C=C(\C)OP(=O)(OC)OC,inactive,–
